Source: PubChem BioAssay
CYP2C9 act: human CYP2C9 activators, primary screen, biochemical, luminescence. Cytochrome P450 2C9 (Homo sapiens), P11712. recombinant CYP2C9, luciferin-H conversion; stronger effect = higher value; factor 1 = untreated enzyme, 0 = blocked. activation factor at 5 µM. actives 1.4% (n = 96,000). AID 1024, 2008;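 active = activation factor of 2 or more for CYP2C9 at a 5 µM dose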;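 note: 0 = sulfaphenazole-blocked wells and 1 = vehicle-only wells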
Target sequence (P11712 whole entry, looked up): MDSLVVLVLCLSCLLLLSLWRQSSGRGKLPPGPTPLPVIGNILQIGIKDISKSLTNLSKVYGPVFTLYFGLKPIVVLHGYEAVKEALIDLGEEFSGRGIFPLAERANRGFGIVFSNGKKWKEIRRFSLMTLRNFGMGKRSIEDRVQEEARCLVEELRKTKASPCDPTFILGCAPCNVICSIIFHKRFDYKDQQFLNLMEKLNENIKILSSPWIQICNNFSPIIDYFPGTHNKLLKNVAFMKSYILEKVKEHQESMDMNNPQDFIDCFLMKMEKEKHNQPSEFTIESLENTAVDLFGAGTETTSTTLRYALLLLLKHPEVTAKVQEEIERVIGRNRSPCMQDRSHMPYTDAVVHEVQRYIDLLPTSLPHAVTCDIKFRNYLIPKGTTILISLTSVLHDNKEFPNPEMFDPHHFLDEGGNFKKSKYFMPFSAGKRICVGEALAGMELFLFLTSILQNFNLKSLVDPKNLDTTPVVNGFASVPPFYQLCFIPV
CYP2C9 inhib: blockers of cytochrome P450 2C9 activity – biochemical, luminescence, ADME assay, primary screen | P11712 | CYP2C9 Supersomes, luciferin-H conversion | inhibition, % at 5 µM | actives 20% (n = 96,000) | AID 777, 2007;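 active = blocking of liver enzyme CYP2C9 beyond about 50% at 5 µM, limit read from the data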
CYP2C19 inhib: blockers of cytochrome P450 2C19 activity – biochemical, luminescence, ADME assay, primary screen; P33261; inhibition, % at 5 µM; actives 21% (n = 96,000); CYP2C19 Supersomes, luciferin-H EGE luminescence, 30 min;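 active = CYP2C19 inhibition above a set limit at 5 µM in the primary screen, cut at about 50% in these data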;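 note: plate controls were negative control wells for no effect and 2.5 mM tranylcypromine positive control for full effect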
sEH inh: soluble epoxide hydrolase inhibitors, primary screen, biochemical, human sEH | inhibition, % at 2 µM | recombinant human sEH enzymatic activity assay | Bifunctional epoxide hydrolase 2 (Homo sapiens), P34913 | actives 0.34% (n = 91,000); in the data active = inhibition above about 80%
CYP2C19 act: human CYP2C19 activators, primary screen, biochemical, luminescence. activation factor at 5 µM. Cytochrome P450 2C19 (Homo sapiens), P33261. recombinant CYP2C19, luciferin-H EGE luminescence; stronger effect = higher value; 0 = fully inhibited enzyme, 1 = untreated enzyme. 96,000 tested, under 10 active;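 active = activation factor of at least 2 at 5 µM in the primary screen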;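 note: 0 = wells with 2.5 mM tranylcypromine and 1 = vehicle-only wells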
sEH act: soluble epoxide hydrolase activators, primary screen, biochemical, human sEH; Bifunctional epoxide hydrolase 2 (Homo sapiens), P34913; purified human sEH enzymatic activity, activator screen; activation, % at 2 µM; actives 0.04% (n = 91,000); AID 717, 2007; in the data active = activation above about 37%
Active calls of the source: *; . = no result shown. Compounds with a hit are over-represented: about 27% of the library has one in this group of screens.

SMILES	CYP2C9 act	CYP2C9 inhib	CYP2C19 inhib	sEH inh	CYP2C19 act	sEH act
O=C(Oc1ccc(Cl)c2ccccc12)N1CCCCC1	0.6	42.4	14.9	-14.4	0.9	13.6
CCNC(=O)c1ccc(-n2nc(C(F)(F)F)c3c2CCCC3)cc1	2.5*	-146.4	20.5	-9.9	0.8	10.8
COCC(=O)N(CCc1ccc(OC)c(OC)c1)Cc1nc2ccccc2c(=O)[nH]1	1	4.3	57.5*	1.8	0.4	-0.8
CCOC(=O)CSc1nc2ccccc2c(=O)n1C1CCCC1	0.6	36.2	16.2	-19.6	0.8	23.5
CN(Cc1ccccc1)C(=O)c1cccc(NC(=O)c2ccco2)c1	3.1*	-212.5	38.4	0.3	0.6	4.8
O=C(NCc1cccnc1)c1ccc(CS(=O)(=O)c2ccc(Cl)cc2)o1	0.1	92.6*	100.1*	2.1	0	-4.7
CCOc1ccc(OCC)c(NC(=O)C2CCCN(c3nc(C)cc(C)n3)C2)c1 (stereo unspecified)	0.2	75.9*	73.2*	.	0.3	.
Cc1c(NC(=O)c2cc(=O)[nH]c(=O)[nH]2)c(=O)n(-c2ccccc2)n1C	1.2	-17.6	-9.7	-4.6	1.1	3.8
CN1CCc2c(sc3c2C(=O)NC(c2cn(Cc4ccccc4)c4ccccc24)N3)C1 (stereo unspecified)	0.2	79.4*	68.9*	5.4	0.3	-3.1
Cc1ccccc1NC(=O)Cn1nc(-c2ccccc2)nc1-c1ccccc1	0.4	55.7*	31.4	0.5	0.7	2.6
Nc1nc(SCC(=O)Nc2cc(-c3ccccc3)nn2-c2ccccc2)n[nH]1	0.4	60.5*	93.6*	-7.5	0.1	6.6
Cc1c(NS(=O)(=O)N2CCCCC2)c(=O)n(-c2ccccc2)n1C	0.9	9.5	73.7*	-8.7	0.3	6.6
Cc1cc(NC(=O)CSc2cn(CCNC(=O)c3ccccc3)c3ccccc23)no1	0.1	93.6*	89.5*	11.6	0.1	-9.6
Cc1c(C(=O)N2CCCCC2)sc(NC(=O)c2ccco2)c1C#N	.	.	.	0.6	.	4.7
COc1ccc(NC(=O)CC2C(=O)N(c3cccc(OC)c3)C(=O)N2CCC(C)C)cc1 (stereo unspecified)	0.4	62.4*	65.5*	-8.1	0.3	7.5
COc1cc(OC)cc(C(=O)NCCOc2ccccc2)c1	0.9	13.6	62.3*	-5.5	0.4	3.5
Cc1nc(Nc2ccc3c(c2)OCO3)c2oc3ccccc3c2n1	0.3	65.6*	54.8*	-13.2	0.5	11.8
O=C(CC1SC(=Nc2ccccc2)N(CCCO)C1=O)Nc1ccc(Cl)cc1 (stereo unspecified)	0.1	88.2*	73.0*	.	0.3	.
CCn1cc(SCC(=O)NCc2ccc3c(c2)OCO3)c2ccccc21	0.8	23.3	96.7*	.	0	.
NC(=O)NC(=O)CSc1nnc(-c2ccco2)n1Cc1ccccc1	0.9	5.7	-0.1	-16.4	1	14.6
Cn1c(=O)c(Cc2ccccc2)c(O)c2ccccc21	0.5	49.9	70.8*	-3.1	0.3	5.2
Cn1c(/C(C#N)=C(\O)COc2ccc3ccccc3c2)nc2ccccc21	1.1	-6.0	8.6	.	0.9	.
CCC1CC(CSc2ncn[nH]2)OC1=O (stereo unspecified)	0.9	12.6	5.5	-1.5	0.9	3.3
O=C(Cc1cccs1)N1CCN(c2ccccn2)CC1	0.7	28.7	52.1*	26.4	0.5	-28.4
N#C/C(C(N)=O)=c1/ccc2c(c1)N1C3=C(CCCC3)CC3CCCCC31N=2 (stereo unspecified)	0.1	89.4*	54.4*	9.1	0.5	-6.4
SMILES	CYP2C9 act	CYP2C9 inhib	CYP2C19 inhib	sEH inh	CYP2C19 act	sEH act
COc1ccc2c3c(c(=O)oc2c1OCC(N)=O)CCCC3	2.5*	-145.2	11.1	-3.2	0.9	6.0
O=C(Nc1ccc(S(=O)(=O)N2CCN(c3ccccc3)CC2)cc1)c1cccs1	1	2.5	0.7	49.3	1	-49.3
CCc1cc(=O)oc2cc(OCc3nn[nH]n3)ccc12	0.6	39.5	23.3	-16.3	0.8	13.2
Cc1cccc(NC(=O)CSc2nnc(-c3ccc(S(=O)(=O)N4CCOCC4)cc3)n2C)c1	0.5	51.6*	99.4*	-2.9	0	3.0
O=C(Oc1ccc(-n2cnnn2)cc1)c1ccco1	1	4.2	9.2	10.9	0.9	-11.4
CC(C)n1nnc2ccccc2c1=O	1.2	-16.7	3.2	-2.5	1	3.2
Cc1cc(NC(=O)CSc2nc(-c3ccco3)cc(C(F)(F)F)n2)no1	.	.	.	4.4	.	-7.7
CCOC(=O)c1sc2cc([N+](=O)[O-])cc(SCC(C)C)c2c1N	0.8	17.2	-7.0	-5.2	1.1	4.3
Cc1cccc(CS(=O)(=O)c2nnc([C@H](Cc3ccccc3)NC(=O)OC(C)(C)C)o2)c1	0.4	56.5*	36.5	-18.6	0.6	19.1
O=C(CSCc1nc2ccccc2[nH]1)N1CCN(c2cccc(Cl)c2)CC1	0.6	35.5	17.5	9.4	0.8	-7.2
Cc1ccc(S(=O)(=O)N2CC(=NO)C2)cc1	1.3	-27.9	25.0	.	0.8	.
Nc1c(-c2ccccc2)cnn1-c1cccc([N+](=O)[O-])c1	0.9	8.9	18.0	-10.4	0.8	13.6
COc1ccc2oc(C(F)(F)C(F)(F)F)cc(=O)c2c1	0.9	7.1	1.6	2.0	1	-2.4
CC1CC(C)CN(CC(C)(C)NS(=O)(=O)c2ccccc2)C1 (stereo unspecified)	0.5	47.5	79.4*	-0.5	0.2	2.5
CC(C)NC(=O)c1ccccc1NC(=O)CCS(=O)(=O)Cc1ccccc1	0.2	76.1*	4.4	-0.8	1	-4.5
CC(C)=C1C2CC2C2C(C(=O)O)C12 (stereo unspecified)	0.9	7.2	-0.4	4.4	1	-4.9
CCOC(=O)c1[nH]c(C)c(C(=O)N2CCOCC2)c1C	1	4.7	3.2	11.9	1	-13.0
C=CCOC(=O)C1=C(C)N(C)C(=O)NC1c1cc2c(cc1Br)OCO2 (stereo unspecified)	0.3	71.2*	96.3*	.	0	.
O=C(CCCCn1c(=O)c2ccccc2n(CC(=O)Nc2cccc(F)c2)c1=O)NCc1ccco1	0.3	74.6*	19.7	.	0.8	.
CCOc1nc(C)nc(NC(=O)NS(=O)(=O)c2ccccc2Cl)n1	1.1	-5.5	-2.7	6.0	1	-8.7
Cc1ccc(-c2nn(CC(=O)O)c(=O)c3ccccc23)cc1	.	.	.	-8.1	.	9.5
